ELG1 genotox: qHTS screen for small molecules that induce genotoxicity in human embryonic kidney (HEK293T) cells expressing luciferase-tagged ELG1 | HEK293T ELG1-luciferase reporter, luminescence, 16 h | Potency, µM (series often up to 46 µM), without a hit: top-dose activity change, positive = activation, hits mostly activators | 1.3% of 330,000 active | AID 504466, 2011; also: % of control where 0% means no effect; nearly all actives have a fitted effect of over 60% in size
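Luminescence read-out: rising ELG1-luciferase signal, reflecting elevated ELG1 protein under genetic stress, flags genotoxic compounds. Cells were treated for 16 hr at 37 °C before ONE-Glo detection.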
Rab9 prom act: qHTS Assay for Rab9 Promoter Activators. 2.8% of 320,000 active. Potency, µM (doses to about 9.22 µM), inactives show at the highest dose activation, negative = inhibition, most hits filed as activators. Huh7 Rab9 promoter-luciferase reporter, luminescence, 24 h; also: % of control where 0% means no effect; nearly all actives have a fitted effect of over 60% in size
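Luminescence read-out: Huh7 cells stably expressing Rab9-luciferase, treated 24 h with compound at 37 °C, then lysed with luciferase reagent for 10 min at ambient before reading.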
SMN2 splice enh: qHTS Assay for Enhancers of SMN2 Splice Variant Expression; HEK293 SMN2-luciferase splicing reporter, luminescence, 30-36 h; AID 1458, 2008; 2.8% of 210,000 active; Potency, µM (highest dose often 46.1 µM), for inactives: at the highest dose activity change, positive = activation, most hits filed as activators; also: % of control where 0% means no effect; nearly all actives have a fitted effect of over 55% in size
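HEK293 cells carry an SMN2 […]–luciferase reporter in which exon 7 inclusion puts luciferase in frame. Cells were plated 10-12 h before compound addition, then incubated 30-36 h at 37C. ONE-Glo luminescence was read; sodium butyrate at 4.5 mM final served as control.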
NPC1 prom act: qHTS Assay for NPC1 Promoter Activators. Potency, µM (series often up to 9.22 µM), inactives show at the top dose activation, hits mostly activators. 2.4% of 320,000 active. Huh7 NPC1 promoter luciferase reporter, 24 h; also: % of control where 0% means no effect; nearly all actives have a fitted effect of over 60% in size
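Stably transfected Huh7 (NPC1 promoter→luciferase), 1500 cells/well in Opti-MEM + 10% FBS, 2 h settle, then compound 24 h at 37 °C. Luminescence after 10 min with Amplite reagent.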
FLuc counter: qHTS profiling assay for firefly luciferase inhibitor/activator using purifed enzyme and Km concentrations of substrates (counterscreen for miR-21 project). purified FLuc, Km substrates, luminescence inhibition. Luciferin 4-monooxygenase (Photinus pyralis), P08659. 6.9% of 360,000 active. Potency, µM (top dose mostly 57.5 µM), for inactives: at the highest dose activity change, negative = inhibition, most hits filed as inhibitors;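 also: plate controls were vehicle for no effect and reference inhibitor for full effect; nearly all actives have a fitted effect of over 55% in size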
Target sequence (P08659 whole entry, looked up): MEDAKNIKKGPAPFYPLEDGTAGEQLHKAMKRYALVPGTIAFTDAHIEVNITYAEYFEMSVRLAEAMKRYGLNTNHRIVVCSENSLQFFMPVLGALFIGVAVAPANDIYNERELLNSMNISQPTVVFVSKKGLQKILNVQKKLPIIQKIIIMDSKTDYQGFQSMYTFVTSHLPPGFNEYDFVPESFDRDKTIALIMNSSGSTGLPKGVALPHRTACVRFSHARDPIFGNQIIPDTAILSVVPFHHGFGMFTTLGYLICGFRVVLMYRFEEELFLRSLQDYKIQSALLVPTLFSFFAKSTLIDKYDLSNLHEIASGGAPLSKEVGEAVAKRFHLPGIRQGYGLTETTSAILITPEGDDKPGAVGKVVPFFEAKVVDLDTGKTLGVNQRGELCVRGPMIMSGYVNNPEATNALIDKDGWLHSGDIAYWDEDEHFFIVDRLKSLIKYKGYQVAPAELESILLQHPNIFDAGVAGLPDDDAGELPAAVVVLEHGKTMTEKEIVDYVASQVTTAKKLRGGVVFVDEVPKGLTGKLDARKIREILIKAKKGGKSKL
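Biochemical qHTS of compounds, final roughly 60 µM downward over six points, against 10 nM purified firefly luciferase using Km concentrations of substrates (10 uM D-luciferin, 10 uM ATP) in Tris acetate pH 7.5 buffer; luminescence output.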
Starred values were filed as active, the others as inactive; ? = inconclusive; nt = no result given; [ ] = dose if it differs, or a comment. A selection: hits, their analogues and other compounds. The true share with any hit is near 7.5%. Calls follow the shape of the dose curve; as a rule, active = well fitted curve in the direction sought with a large enough effect; inconclusive = small, poorly fitted or top-dose-only effect, or another doubt; inactive = no such curve, though single readings can be large; an effect the other way counts as inactive or inconclusive. Potency is read from the fitted curve at half-maximal effect.

SMILES	ELG1 genotox	Rab9 prom act	SMN2 splice enh	NPC1 prom act	FLuc counter
Cc1ccsc1/C=N/Nc1cccc(C(=O)O)c1	?	0.0032µM*	0.1µM*	3.2µM*	0.11µM*
O=C(Nc1ccc2c(c1)OCO2)NC1CCN(Cc2ccccc2)CC1	?	2%	?	12%	17µM*
CCOC(=O)C1CCN(C(=O)c2cc3c(ccc4ccccc43)o2)CC1	9.2µM*	0.45µM*	nt	2.5µM*	12µM*
COc1ccccc1NC(=O)COc1ccc(C(=O)NCc2ccccc2)cc1OC	-11%	-9%	nt	-9%	6%
O=C(/C=C/c1ccco1)Nc1nc(-c2ccccc2)cs1	13%	2.5µM*	11µM*	2.8µM*	4.8µM*
O=C(COC(=O)c1ccc(Cl)nc1)NC(=O)c1ccc(OC(F)F)cc1	1%	2%	nt	-1%	4%
O=C(CC1=NCCNC(c2ccccc2)C1)c1ccccc1O (stereo not given)	9%	?	11µM*	17%	0%
CCN1CCN(S(=O)(=O)c2ccc(Cl)c(C(=O)NCCc3ccccc3)c2)CC1	16µM*	?	nt	?	?
O=C(Nc1nc2ccc(F)cc2s1)c1cccs1	?	1.1µM*	3.2µM*	3.2µM*	2.4µM*
CC1(C)CC(=O)c2sc(NC(=O)c3ccco3)nc2C1	21µM*	28%	?	?	6µM*
CCOC(=O)c1cc(-c2ccccc2)n(-c2cccc(C(=O)Nc3cccc(C)c3)c2)c1C	nt	nt	nt	nt	-3%
Cc1ccc(-c2cc3ccccc3nc2N2CCCC2)cc1	-2%	0%	-32%	-3%	-2%
O=C(Nc1nc(=O)c2ccccc2s1)c1ccc(F)cc1	?	3.2µM*	14µM*	?	2.1µM*
O=C(COc1ccccc1C(=O)Nc1ccccc1)c1ccc(F)cc1	2%	-2%	-9%	-5%	3%
COc1cccc(C2=CC(c3ccccc3F)n3c(nc4ccccc43)N2)c1 (stereo not given)	nt	nt	nt	nt	12µM*
O=C(Nc1nccs1)c1cccnc1	-3%	7%	nt	-6%	6%
CN(C)c1ccc(N=Cc2cccn2C)cc1	15µM*	24%	nt	16%	3.4µM*
CC[C@@H]1C=C(C(=O)O)[C@H](c2ccc(Cl)c(Cl)c2)N1S(=O)(=O)c1ccc(C)cc1	6%	nt	nt	nt	nt
NS(=O)(=O)c1ccc(NNC(=O)c2ccccc2)cc1	0%	-3%	nt	-3%	1%
Cn1c(SCc2ccc(C(=O)Nc3nccs3)cc2)nnc1-c1ccccc1	-2%	10%	-1%	18%	15µM*
CCC(=O)Nc1ccccc1C(=O)OCC(=O)Nc1ccc(S(N)(=O)=O)cc1	-3%	2%	18%	0%	2%
O=c1[nH]c(C2CCN(S(=O)(=O)c3ccc(F)cc3)CC2)nc2c1nnn2Cc1ccc2c(c1)OCCO2	-5%	-1%	nt	-1%	-2%
COc1cc(/C=N/NC2=NS(=O)(=O)c3ccccc32)ccc1OC(C)=O	-1%	5%	nt	-1%	-3%
CCOc1cccc(C(=O)Nc2cccc(C(C)=O)c2)c1	0%	22%	?	6%	?
O=C(COC(=O)c1cccs1)NC12CC3CC(CC(C3)C1)C2	-1%	11%	8%	-3%	24µM*
SMILES	ELG1 genotox	Rab9 prom act	SMN2 splice enh	NPC1 prom act	FLuc counter
OCc1cn(-c2ccccc2)nc1-c1ccco1	?	24%	-5%	?	17µM*
O=C(O)CCN1C(=O)/C(=C\c2cccc(OCC(=O)Nc3ccc(Cl)cc3)c2)SC1=S	2%	29%	nt	27%	17µM*
O=C(N/N=C/c1ccccc1)c1cc(-c2ccc3c(c2)OCO3)n[nH]1	2%	-2%	15%	-5%	-5%
CCN(CC)C(=O)c1ccc(COc2ccccc2Cl)o1	1%	13%	nt	0%	-26%
Cc1cc(=O)oc2cc(OCC(=O)Nc3cccc(S(=O)(=O)N(C)C)c3)ccc12	3%	-8%	5%	-4%	4%
O=C(CSc1nc2ncccc2[nH]1)NC1CCCC1	0%	0%	nt	2%	-2%
Oc1ccc(/C=N/NC(=S)N2CCOCC2)cc1	9%	28%	-46%	26%	7.6µM*
Cc1cc(=O)oc2cc(NC(=O)c3cccc(F)c3)ccc12	13%	1.4µM*	nt	?	-16%
